From PubChem BioAssay (NCI) come the findings set out here.

About 83,000 compounds went through this panel and 20% of them were active in at least one assay; those are over-represented in the sample as a whole.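 Method: cells in 96-well plates; compound added at one concentration; 48 h incubation; percent growth measured; values under 10 scored active.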 A number with no mark means an inactive call. Calls of active or inactive are those of the source.

The test system of this assay is PC-3 prostate. The assay is described as follows: NCI-60 one-dose screen, 48 h (100 = growth as untreated, 0 = no growth, -100 = all killed). Particulars: 10 µM.
Take `C=C(C(=O)c1ccccc1)C(NC(C)(C)C)c1ccccc1` (centres undefined): the growth was 5.45% (active).

As for `O=c1c2ccccc2nc(SCCN2CCCCC2)n1CCc1ccccc1`, the growth is 89.2%.

For `N=c1c2c(-c3ccccc3)c(-c3ccccc3)n(Cc3ccccc3)c2ncn1CCCO`, the growth is 33.8%.

As to `COc1cc(/C=C2\Oc3cc(OCC(=O)c4ccccc4)ccc3C2=O)cc(OC)c1OC`, the growth was 85.2%.

With `Cc1ccc(NC(=O)CSc2nc3ccccc3c(=O)n2CCc2ccccc2)c(C(=O)O)c1`, the growth was 97.8%.

On to `O=C(Nc1nc2ccc(F)cc2s1)c1cc(-c2ccc(F)cc2)n2nc(-c3ccccc3)cc2n1`, for which the growth is 84.2%.

As to `CN1CCCNc2c(c(=O)c2=O)NCCCN(C)CCCNc2c(c(=O)c2=O)NCCCN(C)CCCNc2c(c(=O)c2=O)NCCCN(C)CCCNc2c(c(=O)c2=O)NCCCN(C)CCCNc2c(c(=O)c2=O)NCCCN(C)CCCNc2c(c(=O)c2=O)NCCCN(C)CCCNc2c(c(=O)c2=O)NCCC1`, the growth is 77.5%.

`CCN1CCC2(CC1)OC(c1ccccc1)C(c1ccccc1)O2` (centres undefined): the growth was 89.1%.

Consider `O=C(O)c1ccc(Cl)cc1Nc1ccc(F)cc1`, for which the growth is 83.9%.

For `CCCCCC(=O)c1ccc(OCCCN2CCN(C(=O)OCC)CC2)cc1`, the growth is 78.7%.

On to `COc1ccc(NC(=O)CSc2nc3ccccc3c(=O)n2CCc2ccccc2)cc1`, for which the growth was 106%.

For the compound `COc1ccc(-c2nnc(-c3c(-c4ccccc4)nc4ncccn34)o2)cc1OC`, the growth is 97.9%.

`COc1ccc2nc3cc(Cl)ccc3c(NCCNCC(C)O)c2c1` (centres undefined): the growth was 28.1%.

Take `CC(C)(C)NC/C(=C\c1ccccc1)C(=O)c1ccccc1`: the growth is 0.348% (active).

As to `COc1ccc(-c2ccc3cc(C(=O)Nc4ccc(O)c(C(=O)/C=C/c5cc(OC)c(OC)c(OC)c5)c4)ccc3c2)cc1`, the growth is 65.5%.

With `CCCCN(CCCC)c1cc(C(=O)CCCCCN)c2ccccc2n1`, the growth was -93.2% (active).

Take `COc1ccc(NC(=O)Cc2nc3nc4sc(C)c(C)c4c(=O)n3[nH]2)cc1`: the growth was 95.9%.

With `COc1cc(-c2nc(-c3nnc(-c4ccc(F)c(Cl)c4)o3)c3ccccn23)cc(OC)c1OC`, the growth was 56.1%.

For the compound `NC(=O)SCC(=O)Nc1ccc(S(N)(=O)=O)cc1`, the growth was 100%.

Turning to `Nc1nccc(Nc2ccccc2)n1`, the growth is 102%.

Turning to `Oc1[nH]c2cc(Cl)ccc2c1/C=c1/ccc2c(c1)N=C(c1cc(F)cc(F)c1)N=2`, the growth was 13%.

Turning to `c1ccc2c(c1)oc1c3cccnc3ccc21`, the growth is 79.3%.

As to `COc1ccc2c(c1)sc1nc(-c3ccccc3)c(-c3ccsc3)n12`, the growth was 16.6%.

As to `CSc1cc(SC)ncn1`, the growth was 91%.

On to `COc1ccc2c(c1)sc1nc(-c3ccccc3)c(-c3ccc(O)c(OC)c3)n12`, for which the growth was 82.3%.

`CCCCCCCCCCCCCC[n+]1ccc(C(N)=O)cc1`: the growth was -23.3% (active).

Take `CN1c2ccccc2[C@]2(Cc3ccccc3)Cc3ccccc3N[C@H]12`: the growth was 100%.

In the case of `CCN(CC)CCSCCCNc1c2ccc(Cl)cc2nc2ccc(OC)cc12`, the growth is -30.3% (active).

For `CC(=O)c1cc(Br)ccc1O`, the growth was 93.5%.

As to `COc1ccc(-c2nc3sccn3c2-c2nc3c([nH]2)C(=O)c2ccccc2C3=O)cc1`, the growth was 73.7%.

As for `N=C1c2nc3n(c2C(=O)c2nc4n(c21)CCCC4)CCCC3`, the growth was 90.6%.

Regarding `COc1ccc(-c2nc3ccccn3c2-c2nnc(-c3cc(OC)c(OC)c(OC)c3)o2)cc1`, the growth was 98.2%.

On to `CCN(CC)CCOc1nc2ccc(OC)cc2c2c1-c1ccc(OC)cc1C2=O`, for which the growth was -0.151% (active).

`CCCCCCCCN(CCCCCCCC)CCCCCCCCCN1CCCc2cc(OC)ccc21`: the growth is 85.2%.

Turning to `COc1ccc2c(c1)C(=O)c1c-2c(OCCN(C)C)nc2cc(OC)c(OC)cc12`, the growth is 69.2%.

For the compound `COc1ccc(/C(=C2\O[C@@H]([C@H]3COC(C)(C)O3)[C@H]3OC(C)(C)O[C@@H]23)c2cc(OC)c(OC)c(OC)c2)cc1O`, the growth was 30.6%.

For the compound `Nc1ccn(C2CC(O)C(CO)O2)c(=O)n1` (centres undefined), the growth was 99.4%.

For `CC(C)=CCc1ccc(O)c(=O)cc1C(C)C`, the growth is 43.7%.

Regarding `COc1cc(NC(=O)CSc2nc3ccccc3c(=O)n2CCc2ccccc2)cc(OC)c1OC`, the growth was 41.8%.
